Laboratory results taken from PubChem BioAssay AID2551 (National Center for Advancing Translational Sciences (NCATS), 2010).
In all, about 310,000 compounds went through this assay and about 17,000 (5.5%) were called active. Not shown: some 11% with an inconclusive outcome. The call rests on the fitted dose curve; in most records, active means well fitted inhibition curve with a large enough effect; inconclusive means small, poorly fitted or top-dose-only effect, or effect the other way; inactive means no such curve, though single readings can be large or run the other way. The list comes from a sample in which actives are over-represented; it also holds similar structures and randomly drawn compounds.

biological target: Nuclear receptor ROR-gamma (Mus musculus) (UniProt P51450); assay: qHTS for inhibitors of ROR gamma transcriptional activity; conditions: Drosophila S2 Gal4-RORgamma UAS-luciferase reporter, 20 h; series mostly up to 53.6 µM; activity change, negative = inhibition: at the top concentration; further: nearly all actives have a fitted effect of over 60% in size
Procedure, shortened: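 Schneider cells (Drosophila), stable Gal4 DBD–ROR gamma + UAS-luc; 1 hr cmpd preincubation; Cu2+ induction 700 uM final; 20 hr ambient; luminescence.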
On the % scale 0 is the no-effect control and ±100 the full control effect; potency means the concentration at half of the fitted maximal effect.

Sequence of Nuclear receptor ROR-gamma (Mus musculus) (P51450 whole entry, looked up, the tested form may be a part): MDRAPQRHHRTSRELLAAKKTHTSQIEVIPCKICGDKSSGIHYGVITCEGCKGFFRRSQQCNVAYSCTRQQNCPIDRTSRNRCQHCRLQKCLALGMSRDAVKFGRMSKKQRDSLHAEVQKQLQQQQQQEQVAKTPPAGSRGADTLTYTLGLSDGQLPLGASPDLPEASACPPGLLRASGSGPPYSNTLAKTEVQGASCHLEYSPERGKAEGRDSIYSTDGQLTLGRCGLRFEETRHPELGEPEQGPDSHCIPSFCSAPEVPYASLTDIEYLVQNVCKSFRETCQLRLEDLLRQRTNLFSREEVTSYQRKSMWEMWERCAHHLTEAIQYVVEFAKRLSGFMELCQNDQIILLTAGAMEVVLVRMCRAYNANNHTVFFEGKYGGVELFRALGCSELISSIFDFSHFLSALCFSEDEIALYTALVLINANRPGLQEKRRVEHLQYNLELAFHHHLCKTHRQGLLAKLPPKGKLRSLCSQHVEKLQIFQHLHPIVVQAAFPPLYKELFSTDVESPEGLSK

Activity change, negative = inhibition, inactive:
O=C(c1cnn(-c2ccc(Cl)cc2)c1)c1ccccc1O -38.1%, CCCCSCCCNC(=O)C1CCC(CNS(=O)(=O)c2ccc(NC(C)=O)cc2)CC1 (stereo unspecified) 36.7%, CCN(CC)CCn1c(N)c(S(=O)(=O)c2ccccc2)c2nc3ccccc3nc21 -4.59%, C[n+]1cc(-c2ccccc2)oc1-c1ccccc1 10.1%, COc1ccc(CSc2nnnn2-c2ccc(C(=O)O)cc2)cc1 14.9%, CCS(=O)(=O)N1Cc2ccccc2CC1C(=O)Nc1ccc(OC)cc1OC (stereo unspecified) 16%, COc1ccccc1N1CCN(S(=O)(=O)c2ccc3c(c2)NC(=O)CS3)CC1 25.3%, CCOc1ccc(-n2c(O)c(/C=N/Nc3nnc(C)c(=O)[nH]3)c3ccccc3c2=O)cc1 -23.3%, S=C(NCc1cccnc1)Nc1ccc(Cl)cc1Cl 0.343%, Cc1ccc(CS(=O)Cc2ccc(C(=O)N3CCOCC3)o2)cc1 (stereo unspecified) 8.91%, CCC(C)(C)NC(=O)C(c1ccc(OC)cc1)N(C(=O)CCC(=O)Nc1cc(C)on1)c1ccc(OC)cc1OC (stereo unspecified) 40.9%, COc1ccc(NC(=O)COC(=O)Cn2c(C)nc3ccccc32)cc1OC 16.5%, CCc1nnc(NC(=O)CCC(=O)N2CCN(c3cc(C)ccc3C)CC2)s1 0%, Fc1cc(Br)ccc1NC(=S)Nc1cccnc1 -9.91%, COC(CNC(=O)c1ccc2c(c1)ncn2-c1cc(C)cc(C)c1)OC 9.19%, Cc1cccc([C@@H]2[C@@H]3C(=O)N(Cc4ccccc4)C(=O)[C@@H]3[C@]3(C)C(=O)N(c4ccc(Br)cc4)C(=O)N23)c1 21.2%, O=C(Nc1ccccc1C(=O)O)c1ccc(N2C(=O)C3CC=CCC3C2=O)cc1 (stereo unspecified) -11.1%, Nc1cc(N)nc(SCc2ccc(Cl)cc2)n1 31.9%, COc1cc(C(=O)N/C(=C\c2cn(C)c3ccccc23)C(=O)N2CCOCC2)cc(OC)c1OC -8.8%, O=C(N/N=C/c1ccc([N+](=O)[O-])cc1)c1c[nH]c2ccccc12 24.6%, COCCCn1c(SCC(=O)NC2CCCC2)nnc1-c1ccccc1 -12.2%, Cn1cnc2c1c(=O)n(Cc1ccccc1C#N)c(=O)n2C -22%, Cc1ccc(Oc2ccc3c(c2)C(=O)N(c2cccc4cccnc24)C3=O)cc1 -9.24%, O=C1NC(c2cccc(Cl)c2)Nc2ccccc21 (stereo unspecified) 19.6%, CCC(C)N1C(=S)SC(C)(C)C1N(O)C(=O)NC1CCCCC1 (stereo unspecified) -15.4%, CCOC(=O)c1ccc(NC(=O)Cn2nnc(-c3ccc(C)cc3)n2)cc1 -13.1%, O=C(O)c1ccc(/C=N/Nc2nc(N3CCCCC3)nc(N3CCCCC3)n2)cc1 -42.2%, CCOC(=O)CN/C=C(\C#N)c1ccc(F)cc1 4.9%, COC(=O)c1ccc(C(=O)NC2CC(C)(C)Cc3c2cnn3-c2ccc(F)cc2)nc1 (stereo unspecified) 27.3%, CC(=O)Nc1c2c(nn1-c1ccc(C)cc1C)CS(=O)C2 (stereo unspecified) -12.4%, COc1ccc(NC(=O)c2sc3nc(C)nc(N4CCN(c5ccccn5)CC4)c3c2C)c(OC)c1 -30.6%, Cc1cccc(C(=O)c2cccc(C)c2)c1 3.06%, CSc1cccc(NC(=O)CSc2ccccc2)c1 25.1%, COc1cc2ccccc2cc1C(=O)N(CCN(C)C)c1nc2c(F)cccc2s1 -22.6%, N#Cc1ccc(/C=C2\CCn3c2nc2cc(C(=O)O)ccc2c3=O)cc1 38.3%, CCCc1nn2c(=O)cc(CSCC(=O)Nc3cccc(C)c3)nc2s1 -2.84%, Cc1nc2ccc(C(=O)N/N=C/c3ccc(O)cc3)cc2[nH]1 1.66%, Cn1c(Nc2cccc(Cl)c2)nc2ccccc21 -6.74% [at 1.91 µM], COc1cccc(NC(=O)CN2CCN(CC(=O)Nc3ccccc3Cl)CC2)c1 7.2%, COc1ccc(/C=C(/CC(=O)Nc2ccc(C)cc2)c2nc3ccccc3s2)cc1 33.7%, O=C(NC1CCCC1)C(=O)c1c[nH]c2ccccc12 -36.6%, O=c1c(-c2cccc(Cl)c2)c[nH]n1-c1ccccc1 35.9%, COCCCC1CCN(C(=O)C2CCC(=O)N(C3CCCCCC3)C2)CC1 (stereo unspecified) 1.67%, O=C(/C=C/c1ccc(F)cc1)NCCNC(=O)/C=C/c1ccc(F)cc1 29.2%, CCOC(=O)NN1C(=O)c2ccccc2NC1c1cccc(O)c1 (stereo unspecified) 16.3%, NC(=O)C1CCN(C(=O)c2ccc3c(=O)n(Cc4cccc(Br)c4)c(=S)[nH]c3c2)CC1 5.31%, Nc1nnnn1CC(=O)N/N=C/c1ccc(-c2cccc(Cl)c2)o1 -17.9%, COc1cccc(/C=N/Nc2ccc(Cl)nn2)c1 -7.53%, CCOc1ccc(C(=O)Nc2ccc(CN3CCOCC3)cc2)cc1Cl 9.74%, CCOC(=O)N/N=C/c1cccnc1 17%, COC(=O)c1ccc(C(=O)OC)c(NC(=S)N2CCN(c3cc(Cl)ccc3C)CC2)c1 -19.9%, CC(C)(c1ccccc1)c1ccc(OCCN2CCCC2)cc1 -9.7%, O=C(O)c1ccc(Cn2c(=S)[nH]c3cc(Cl)ccc3c2=O)cc1 -1.95%

Potency, active:
CC1=CC(C)(C)Nc2ccc(OC(=O)CN3C(=O)C4CCCCC4C3=O)cc21 (stereo unspecified) 4.47 µM, O=C(COc1ccc(Cl)cc1Cl)N/N=C/c1ccccn1 12.6 µM, S=c1[nH]nc(COc2ccccc2)n1-c1ccccc1 3.98 µM, Oc1ccc(/C=N/NC2=NCCCCC2)c(O)c1 11.2 µM, O=C1/C(=C\c2ccsc2)NC(=S)N1c1ccccc1 7.08 µM, O=C(N/N=C/c1sc(N2CCCCC2)nc1-c1cccs1)c1cccnc1 7.94 µM, Cc1cnc(NC(=O)c2ccc(Cl)nc2)s1 15.8 µM, COc1ccc(C)cc1Nc1n[n+](-c2ccccc2)c(-c2cccc(Cl)c2Cl)s1 6.31 µM, CCOC(=O)c1cnc(-n2nc(C)cc2C)nc1NNc1cc(C)nc(-c2ccccc2)n1 0.1 µM, COc1ccc(C2=NN(c3nc4ccccc4s3)C(=O)C2)cc1 5.62 µM, Cc1ccc(-n2cc(CN(C)Cc3nccn3C)c(-c3cccc(C)c3)n2)cc1 7.94 µM, Cc1ccc(NC(=S)NCCc2ccc(Cl)cc2)c(C)c1 2.82 µM, Cc1ccc(OS(=O)Nc2cccc3nccnc23)cc1 (stereo unspecified) 3.98 µM
